Article PMC8384837, “Expanding the binding specificity for RNA recognition by a PUF domain”

Target: PUM1 PUF domain R1-GPK (Homo sapiens, UniProt Q14671 828-1176, S863G;R864P;Q867K)
Test: yeast three-hybrid, YBZ-1, SC-Leu-His + 0.5 mM 3-AT, 4 days
Conditions: tags: N-Gal4 AD-HA kept; label: inside an RPR1-promoter hybrid RNA with tandem MS2 sites; ssRNA
Outline: (§1)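 Each repeat of the Pumilio-1 PUF domain was randomized at its three base-contacting residues, and these libraries were co-expressed from a centromeric plasmid with matching RNA elements in strain YBZ-1. After four days on SC-Leu (input) or SC-Leu-His + 0.5 mM 3-AT (selection), the repeat regions were PCR-amplified and Illumina-sequenced. The interaction score compares variant frequency between input and selection as a log change, computed in log2 with a pseudocount of 1 for absent variants.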

| Sequence | binding signal |
| --- | --- |
| GGCUAGAACUAGUGGAUCCCCCGGCGCCCGGCGGCUCGAGCCCGGGUAAGUGUAAAUUGUCUGCAUGCCGCCGGGCGCCAUGCCUGCAGGUCGACUCUAGAAAACAUG | 2.87 log2 enrichment (interaction score) |
| GGCUAGAACUAGUGGAUCCCCCGGCGCCCGGCGGCUCGAGCCCGGGUAAGUGUAAAUCGUCUGCAUGCCGCCGGGCGCCAUGCCUGCAGGUCGACUCUAGAAAACAUG | 4.33 log2 enrichment (interaction score) |
| GGCUAGAACUAGUGGAUCCCCCGGCGCCCGGCGGCUCGAGCCCGGGUAAGUGUAAAUGGUCUGCAUGCCGCCGGGCGCCAUGCCUGCAGGUCGACUCUAGAAAACAUG | 0.78 log2 enrichment (interaction score) |

Target: PUM1 PUF domain R4-GYP (Homo sapiens, UniProt Q14671 828-1176, N971G;H972Y;Q975P)
Test: as above
Conditions: tags: N-Gal4 AD-HA kept; label: inside an RPR1-promoter hybrid RNA with tandem MS2 sites; ssRNA
Outline: as §1

| Sequence | binding signal |
| --- | --- |
| GGCUAGAACUAGUGGAUCCCCCGGCGCCCGGCGGCUCGAGCCCGGGUAAGUGUACAUAGUCUGCAUGCCGCCGGGCGCCAUGCCUGCAGGUCGACUCUAGAAAACAUG | 5.39 log2 enrichment (interaction score) |
| GGCUAGAACUAGUGGAUCCCCCGGCGCCCGGCGGCUCGAGCCCGGGUAAGUGUAUAUAGUCUGCAUGCCGCCGGGCGCCAUGCCUGCAGGUCGACUCUAGAAAACAUG | 7.06 log2 enrichment (interaction score) |
| GGCUAGAACUAGUGGAUCCCCCGGCGCCCGGCGGCUCGAGCCCGGGUAAGUGUAAAUAGUCUGCAUGCCGCCGGGCGCCAUGCCUGCAGGUCGACUCUAGAAAACAUG | 5.1 log2 enrichment (interaction score) |
